Screening data: PubChem, National Center for Advancing Translational Sciences (NCATS)
Only some compounds are listed: those with a hit (about 11% of all), similar ones and a draw of the others.
VDR inh: vitamin D3 receptor (human) inhibition | P11473 | VDR-SRC2-3 peptide fluorescence polarization, 2 h | Potency, µM, actives largely listed as inhibitors | actives 0.93% (n = 400,000) | AID 504847
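The screen uses fluorescence polarization to detect compounds that interfere with recruitment of the SRC2-3 coactivator peptide to VDR; plates are read after 2 h at room temperature.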
BAZ2B inh: BAZ2B (human) inhibition; Q9UIF8; AlphaScreen BAZ2B-H3K14Ac peptide displacement; Potency, µM (highest dose often 114 µM), actives largely listed as inhibitors; actives 4.4% (n = 360,000); note: nearly all actives have a fitted effect of over 60% in size
Target sequence (Q9UIF8 whole entry, looked up): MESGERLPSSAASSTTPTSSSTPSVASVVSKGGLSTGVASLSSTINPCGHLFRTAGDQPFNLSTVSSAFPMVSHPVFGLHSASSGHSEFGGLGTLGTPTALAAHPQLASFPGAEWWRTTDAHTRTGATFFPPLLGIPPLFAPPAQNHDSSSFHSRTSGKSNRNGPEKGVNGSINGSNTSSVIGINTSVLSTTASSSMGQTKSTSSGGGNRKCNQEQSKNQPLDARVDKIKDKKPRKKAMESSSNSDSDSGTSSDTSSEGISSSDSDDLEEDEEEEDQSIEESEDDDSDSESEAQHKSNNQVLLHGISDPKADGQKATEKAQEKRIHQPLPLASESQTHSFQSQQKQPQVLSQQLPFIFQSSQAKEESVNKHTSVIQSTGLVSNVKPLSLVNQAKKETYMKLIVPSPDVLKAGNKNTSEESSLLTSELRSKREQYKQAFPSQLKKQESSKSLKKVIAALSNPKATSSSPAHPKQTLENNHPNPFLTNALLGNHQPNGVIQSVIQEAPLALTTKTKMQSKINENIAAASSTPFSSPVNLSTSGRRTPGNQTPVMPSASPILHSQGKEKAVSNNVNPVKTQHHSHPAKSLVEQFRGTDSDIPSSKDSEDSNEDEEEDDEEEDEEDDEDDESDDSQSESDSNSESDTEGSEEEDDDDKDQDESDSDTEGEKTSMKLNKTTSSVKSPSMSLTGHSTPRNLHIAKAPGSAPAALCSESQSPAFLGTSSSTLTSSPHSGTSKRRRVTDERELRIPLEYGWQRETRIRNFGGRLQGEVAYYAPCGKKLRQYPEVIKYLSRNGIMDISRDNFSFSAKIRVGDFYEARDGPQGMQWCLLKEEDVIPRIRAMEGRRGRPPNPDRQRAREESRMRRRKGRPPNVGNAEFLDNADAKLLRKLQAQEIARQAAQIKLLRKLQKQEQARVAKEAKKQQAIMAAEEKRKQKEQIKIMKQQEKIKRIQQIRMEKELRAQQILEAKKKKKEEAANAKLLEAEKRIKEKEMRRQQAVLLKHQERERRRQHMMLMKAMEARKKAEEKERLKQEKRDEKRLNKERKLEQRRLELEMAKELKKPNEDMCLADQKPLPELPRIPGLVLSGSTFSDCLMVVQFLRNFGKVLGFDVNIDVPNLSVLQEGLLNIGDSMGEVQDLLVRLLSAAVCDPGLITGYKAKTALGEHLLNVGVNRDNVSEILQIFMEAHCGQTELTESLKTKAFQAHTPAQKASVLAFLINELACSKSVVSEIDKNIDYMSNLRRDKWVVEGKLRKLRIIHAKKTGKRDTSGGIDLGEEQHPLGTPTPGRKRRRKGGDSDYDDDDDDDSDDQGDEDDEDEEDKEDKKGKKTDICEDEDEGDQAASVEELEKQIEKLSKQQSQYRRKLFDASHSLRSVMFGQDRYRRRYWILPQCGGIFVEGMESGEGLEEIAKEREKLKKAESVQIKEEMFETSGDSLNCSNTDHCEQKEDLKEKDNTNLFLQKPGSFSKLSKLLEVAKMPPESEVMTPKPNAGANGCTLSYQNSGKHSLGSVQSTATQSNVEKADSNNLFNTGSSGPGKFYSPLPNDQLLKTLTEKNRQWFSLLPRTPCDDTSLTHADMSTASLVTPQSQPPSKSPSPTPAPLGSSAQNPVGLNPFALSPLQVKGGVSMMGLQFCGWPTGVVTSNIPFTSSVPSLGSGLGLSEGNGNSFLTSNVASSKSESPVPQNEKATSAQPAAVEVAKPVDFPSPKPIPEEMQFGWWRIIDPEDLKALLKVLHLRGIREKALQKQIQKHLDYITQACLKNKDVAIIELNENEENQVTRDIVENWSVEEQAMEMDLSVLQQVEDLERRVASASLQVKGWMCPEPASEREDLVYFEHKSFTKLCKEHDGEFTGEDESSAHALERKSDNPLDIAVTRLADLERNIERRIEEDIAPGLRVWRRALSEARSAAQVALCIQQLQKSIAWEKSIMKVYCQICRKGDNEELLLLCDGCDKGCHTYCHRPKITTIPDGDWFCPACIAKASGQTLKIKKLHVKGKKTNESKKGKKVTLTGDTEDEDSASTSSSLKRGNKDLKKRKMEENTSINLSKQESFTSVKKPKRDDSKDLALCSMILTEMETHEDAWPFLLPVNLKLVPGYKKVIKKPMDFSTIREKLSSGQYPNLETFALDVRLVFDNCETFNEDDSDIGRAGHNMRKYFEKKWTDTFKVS
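Inhibition is scored as reduced AlphaScreen emission. The BAZ2B/b-H3(5-23)K14Ac complex (50 nM each) in PBS pH 7.4, 0.01% Tween-20 meets compound (up to 110 uM) for 30 min at RT before bead addition.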
G9a inh: blocks human histone lysine methyltransferase G9a. actives 8.8% (n = 350,000). AID 504332. G9a H3K9 monomethylation, AlphaScreen, 2 h. Potency, µM (series often up to 102 µM), usual class: inhibitors. Q96KQ7; note: nearly all actives have a fitted effect of over 75% in size
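G9a (20 nM) preincubated 15 min RT with compounds, then 500 nM biotinylated H3K9 peptide and 20 uM SAM added; 2 h RT reaction. Monomethyl-H3K9 product detected by AlphaScreen with anti-H3K9me1 antibody, streptavidin donor and anti-rabbit IgG acceptor beads.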
PLK1 PBD inh: blocks phosphopeptide binding to human PLK1 polo-box domain; Plk1 PBD binding of FITC phosphopeptide, fluorescence polarization; Potency, µM, usual class: inhibitors; actives 2.8% (n = 360,000); AID 720504; note: series mostly up to about 57 µM; nearly all actives have a fitted effect of over 65% in size
HP1b binding inh: blocks HP1-beta chromodomain binding to methylated histone tails | P83916 | AlphaScreen HP1-beta / biotin-H3K9me3 peptide binding | Potency, µM (titrated, usually from 114 µM), most hits filed as inhibitors | actives 0.56% (n = 390,000) | AID 540317; note: nearly all actives have a fitted effect of over 70% in size
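Compound inhibition of the preformed complex between 50 nM HP1-beta and 50 nM biotinylated H3K9me3 peptide was read by AlphaScreen. Buffer was PBS pH 7.4 with 0.01% Tween-20. Incubations ran 30 min at room temperature, with 10 ug/mL donor/acceptor beads.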
JMJD2A Tudor: JMJD2A Tudor domain (human) inhibition | actives 4.4% (n = 390,000) | AID 504339 | AlphaScreen JMJD2A-Tudor / H3K4me3 peptide binding | Potency, µM (top dose mostly 114 µM), actives largely listed as inhibitors; note: nearly all actives have a fitted effect of over 50% in size
Each line names hits and unclear results; the compound was inactive in the other large screens. Calls come from the whole dose curve; as a rule, active = well fitted curve in the direction sought with a large enough effect; inconclusive = small, poorly fitted or top-dose-only effect, or another doubt; inactive = no such curve, though single readings can be large; an effect the other way counts as inactive or inconclusive.

C[C@@H]1OC(C2CCCCC2)N(C)[C@H]2C[C@H]3c4[nH]c5ccccc5c4CCN3C[C@@H]12 (stereo not given in full)	none (no result: VDR inh, BAZ2B inh, G9a inh, HP1b binding inh, JMJD2A Tudor)
Cc1ccc2sc(C)[n+](CCCS(=O)(=O)[O-])c2c1	G9a inh inconclusive
Cc1ccc(C2=NOC(=O)/C2=C\c2ccc(C)o2)cc1	VDR inh inconclusive, BAZ2B inh 11µM, PLK1 PBD inh 0.75µM, HP1b binding inh 28µM, JMJD2A Tudor 35µM (no result: G9a inh)
Cn1cccc1C(=O)C(=O)Nc1ccc(Cl)cc1	none
Cc1ccc2nc(SCC(=O)Nc3ccc(C#N)cc3)[nH]c2c1	none (no result: PLK1 PBD inh)
C/C(Cc1ccccc1)=N\NC(=O)CNC(=O)c1ccc(Br)cc1	PLK1 PBD inh 27µM
COc1ccc(C2=NO[C@@H]3C(=O)N(c4c(C)cccc4C)C(=O)[C@H]23)cc1OC	G9a inh 50µM
O=C(NC(=S)Nc1ccc2c(c1)OCCO2)c1ccccc1F	G9a inh 32µM
CCc1cccc(NC(=O)CCCn2nc(C)c3c(C)n(-c4ccccc4)nc3c2=O)c1	none
Cc1cc(CN(C)C(=O)CC2C(=O)NCCN2Cc2ccc(F)c(F)c2)on1 (stereo not given)	none (no result: G9a inh)
COc1ccccc1NC(=O)/C(C#N)=C/c1ccncc1	PLK1 PBD inh inconclusive (no result: G9a inh)
Cc1[nH]c(C(=O)O)c(C)c1C(=O)OC(C)C	none
O=C(N[C@H]1CCC(=O)N(CCSc2ccc(Br)cc2)CC1)OCc1ccccc1	none
CCOc1ccc2nc(SCC(=O)N(C)C3CCS(=O)(=O)C3)[nH]c2c1 (stereo not given)	G9a inh 40µM
COc1ccc(C(=O)C[n+]2cccc(C)c2)cc1	G9a inh 71µM
Oc1ccc(Br)cc1C1C=C(c2ccc3c(c2)OCO3)NC(c2ccc(Br)cc2)N1 (stereo not given)	VDR inh inconclusive (no result: BAZ2B inh, G9a inh, PLK1 PBD inh)
Cc1nc2c(c(=O)n1Cc1ccccc1Cl)c1nc3ccccc3nc1n2Cc1ccco1	G9a inh inconclusive (no result: VDR inh, PLK1 PBD inh, HP1b binding inh, JMJD2A Tudor)
CCc1cccc(NC(=O)Cc2ccc(OC)c(OC)c2)c1	none
O=C(Nc1nccs1)c1ccccn1	G9a inh inconclusive, JMJD2A Tudor 79µM (no result: BAZ2B inh)
O=C(CN1C2CCC1CC(NC(=O)NC1CCCCC1)C2)NC1CC1 (stereo not given)	G9a inh 70.8µM
O=C(Nc1nc(-c2cccs2)cs1)c1ccc(Cl)cc1	G9a inh 32µM
CCC(C)(C)NC(=O)C(c1ccc(C)cc1)N(CCN1CCOCC1)C(=O)CNC(=O)c1cccs1 (stereo not given)	PLK1 PBD inh 30µM, JMJD2A Tudor inconclusive (no result: G9a inh)
COc1cc(/C=C2\SC(=S)N(C(Cc3ccccc3)C(=O)O)C2=O)ccc1O (stereo not given)	VDR inh inconclusive, BAZ2B inh 35µM, HP1b binding inh inconclusive (no result: G9a inh)
COc1ccccc1NC(=O)c1ccc(NC(=O)COC(=O)C2(C)CC2(Cl)Cl)cc1 (stereo not given)	PLK1 PBD inh 21µM, JMJD2A Tudor 79µM
CCOc1ccc(C(=O)CN2CCN(S(=O)(=O)c3ccc(F)cc3)CC2)cc1	G9a inh inconclusive
CCN(CCNC(=O)C1CCN(S(=O)(=O)c2cccc3nsnc23)CC1)c1ccccc1	BAZ2B inh inconclusive, G9a inh 50.1µM, JMJD2A Tudor inconclusive
CCS(=O)(=O)N1CCC2(CC1)OCCN2S(=O)(=O)c1ccccc1	none (no result: VDR inh, BAZ2B inh, G9a inh, HP1b binding inh, JMJD2A Tudor)
COC(=O)c1cc(-c2cccc([N+](=O)[O-])c2)c2c(=O)[nH]c(=O)n(C)c2n1	PLK1 PBD inh 30µM
